# Test results reported in paper PMC5540273 (PLoS ONE, 2017).
# Experiments:
# Conditions in all cases: concentration: 1 μM, replicates: in singlicate; n = 1
# [1] = test system: RPS6KA4(Kin.Dom.1-N-terminal)
# [2] = test system: RPS6KA4(Kin.Dom.2-C-terminal)
# [3] = test system: RPS6KA5(Kin.Dom.1-N-terminal)
# [4] = test system: RPS6KA5(Kin.Dom.2-C-terminal)
# [5] = test system: T1, RSK1(Kin.Dom.1-N-terminal)
# T1 construct: gene RPS6KA1
# [6] = test system: T2, RSK1(Kin.Dom.2-C-terminal)
# T2 construct: gene RPS6KA1
# [7] = test system: T3, RSK2(Kin.Dom.1-N-terminal)
# T3 construct: gene RPS6KA3
# [8] = test system: T4, RSK2(Kin.Dom.2-C-terminal)
# T4 construct: gene RPS6KA3
# [9] = test system: T5, RSK3(Kin.Dom.1-N-terminal)
# T5 construct: gene RPS6KA2
# [10] = test system: T6, RSK3(Kin.Dom.2-C-terminal)
# T6 construct: gene RPS6KA2
# [11] = test system: T7, RSK4(Kin.Dom.1-N-terminal)
# T7 construct: gene RPS6KA6
# [12] = test system: T8, RSK4(Kin.Dom.2-C-terminal)
# T8 construct: gene RPS6KA6
# S6K1 = test system: S6K1
# SBK1 = test system: SBK1
# SGK2 = test system: SGK2
# SGK3 = test system: SGK3
# SGK = test system: SGK
# SIK2 = test system: SIK2
# SIK = test system: SIK
# SLK = test system: SLK
# 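Also: KINOMEscan kinase panel screen.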
SMILES,%Inh [1],%Inh [2],%Inh [3],%Inh [4],%Inh [5],%Inh [6],%Inh [7],%Inh [8],%Inh [9],%Inh [10],%Inh [11],%Inh [12],%Inh (S6K1),%Inh (SBK1),%Inh (SGK2),%Inh (SGK3),%Inh (SGK),%Inh (SIK2),%Inh (SIK),%Inh (SLK)
Cl.Cl.NC(CNC(=O)c1cc(Br)c(-c2ccnc3[nH]ccc23)s1)c1ccccc1 (stereo not drawn) [GSK1322949],37%,62%,37%,33%,10%,26%,37%,22%,14%,14%,0%,16%,39%,51%,16%,66%,46%,6%,4%,20%
c1ccc(Oc2ccc(Nc3ccnc4cc(-c5ccc(CN6CCCCC6)o5)ccc34)cc2)nc1 [GW567143],13%,0%,0%,0%,22%,0%,0%,20%,3%,0%,0%,1%,6%,25%,6%,0%,0%,70%,97.4%,36%
Cl.N#CCc1ccc(Nc2nccc(Nc3ccc(Oc4ccccc4)cc3)n2)cc1 [GW639905],0%,0%,0%,0%,1%,0%,0%,16%,4%,0%,0%,0%,0%,13%,0%,90.1%,0%,0%,0%,0%
CCn1cnc2c(NCc3ccccc3)ncnc21 [SKF-96418],13%,0%,11%,0%,0%,0%,30%,0%,0%,0%,9%,0%,17%,0%,2%,3%,2%,0%,0%,0%
Cc1cc(-c2c(-c3ccc(F)cc3)ncn2CCCN2CCOCC2)nc(N)n1 [SB-222517],18%,0%,23%,4%,30%,49%,34%,0%,9%,21%,20%,0%,11%,18%,0%,3%,0%,2%,0%,18%
N#Cc1cnc2cc(-c3cnc(CNCCN4CCOCC4)s3)ccc2c1Nc1ccc(Oc2ccccc2)cc1 [GW664114],41%,0%,76%,28%,91.7%,32%,79%,1%,78%,16%,11%,14%,61%,1%,0%,4%,1%,16%,45%,67%
CN(C)c1ncnc2nc[nH]c12 [SKF-31736],1%,0%,0%,11%,0%,0%,39%,0%,0%,0%,28%,8%,29%,0%,23%,0%,14%,0%,0%,0%
CC(=O)Nc1cn2nc(Oc3cccc(NC(=O)c4cccc(C(F)(F)F)c4)c3)ccc2n1,47%,0%,0%,6%,0%,0%,0%,30%,0%,5%,0%,9%,0%,0%,1%,0%,0%,18%,32%,21%
N#CC1(c2cccc(C(=O)Nc3cccc(Oc4ccc5nc(NC(=O)C6CC6)sc5n4)c3)c2)CC1,0%,2%,0%,0%,0%,25%,15%,1%,25%,21%,11%,10%,0%,0%,0%,0%,0%,0%,31%,39%
Nc1ncc(-c2cn[nH]c2)c2scc(-c3ccc4c(c3)CCN4C(=O)Cc3ccccc3)c12 [GSK2593067],37%,0%,24%,0%,22%,2%,0%,2%,31%,0%,0%,0%,8%,0%,0%,0%,0%,0%,59%,73%
Fc1cc(Cl)ccc1Nc1ccnc2cc(-c3ccc(CN4CCOCC4)o3)ccc12 [GW560109],35%,0%,9%,0%,6%,28%,14%,44%,100%,0%,0%,90.3%,26%,37%,6%,0%,0%,100%,97.4%,32%
O=C1NC(=O)C(c2ccccc2Cl)=C1Nc1cccc(Cl)c1 [SB-342409],16%,0%,2%,0%,75%,9%,19%,31%,100%,0%,0%,9%,7%,8%,0%,5%,0%,0%,5%,96.5%
Cc1ccc(NC(=O)c2ccc(Cl)c(Cl)c2)cc1-c1ccc(C(=O)Nc2ccncc2)cc1 [GSK1398460],25%,0%,15%,0%,24%,2%,0%,22%,7%,9%,0%,23%,0%,15%,0%,14%,0%,9%,8%,29%
COc1cccc(C2=C(Nc3cccc(O)c3)C(=O)NC2=O)c1 [SB-390771],21%,0%,21%,2%,84%,0%,8%,28%,84%,7%,0%,37%,11%,4%,0%,16%,0%,3%,0%,69%
Cn1cc(-c2ccc3c(c2)CCN3C(=O)Cc2cc(F)cc(C(F)(F)F)c2)c2c(N)ncnc21 [GSK2635225],0%,0%,23%,6%,1%,5%,0%,19%,19%,0%,0%,0%,9%,7%,0%,8%,1%,0%,0%,41%
CC(C)c1nc(-c2cccc(NS(=O)(=O)c3c(F)cccc3F)c2)c(-c2ccnc(Nc3ccc(N4CCOCC4)nc3)n2)s1.Cl [GSK1723980],0%,0%,0%,0%,83%,1%,15%,0%,27%,0%,0%,19%,29%,20%,0%,15%,34%,90.8%,99.4%,73%
COC(=O)Nc1nc2cc(Oc3ccc(NC(=O)Nc4cccc(SC)c4)cc3)ccc2[nH]1.Cl [GW697999],3%,0%,15%,0%,0%,0%,0%,4%,7%,0%,0%,0%,9%,0%,0%,8%,11%,0%,0%,33%
Fc1cc(Cl)ccc1Nc1ccnc2cc(-c3ccc(CN4CCSCC4)o3)ccc12 [GW560106],18%,0%,23%,0%,0%,25%,0%,48%,0%,6%,0%,87%,0%,0%,0%,0%,0%,81%,97.2%,65%
Cc1cc(-c2ccnc(Nc3cccc(C#N)c3)n2)cc(C)c1O [GSK1440913],0%,0%,0%,0%,12%,17%,5%,0%,26%,21%,0%,0%,0%,28%,29%,6%,55%,15%,0%,21%
COC(=O)Nc1nc2ccc(Oc3ccc(NC(=O)Nc4cc(C(F)(F)F)ccc4F)cc3)cc2[nH]1.Cl [GW654607],15%,0%,0%,0%,0%,13%,0%,35%,12%,0%,0%,16%,21%,17%,8%,5%,0%,0%,0%,85%
Cc1cccc(Nc2nc(N[C@H]3CCCC[C@H]3N)ncc2C(N)=O)c1.Cl [GSK986310],32%,0%,22%,0%,46%,20%,53%,28%,23%,12%,12%,30%,16%,71%,4%,0%,0%,26%,53%,72%
